The source of these data is PubChem BioAssay.

As a reminder, the viability is a read-out of living cells in per cent, often relative to untreated cells. As usually defined, the inhibition is the change of the read-out against control, counted positive when it falls.

SMILES strings stand for the structures. “And” between values parts separate entries of the source, which are not always exact repeats. Equal values may be shown once. More than one record can exist for a structure, and the calls need not agree. The source made the active and inactive calls. Unless noted, no rule for the calls is given here.

The nature of test [1]: liver-stage malaria parasite growth inhibition, primary screen, cell-based, HepG2, luciferase luminescence, HepG2 viability (AID 624349; in the data active = parasite load remaining mostly below about 12%, no sharp cut-off; inactive = mostly above about 10%;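 also: 100% = mean of DMSO negative control wells on the same plate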). To be noted: P. berghei liver stage in HepG2, luciferase luminescence, concentration not given here; parasite load remaining: stronger effect = lower value; viability: measured here: HepG2 viability without parasites.
Test [2] relates to Hepatitis C virus NS3 helicase. As to the kind of experiment: HCV NS3 helicase inhibitors, primary screen, biochemical, fluorescence polarization, LOPAC1280 library (AID 687035; in the data active = inhibition above about 37%). To be noted: Purified HCV NS3 helicase, Cy5-dT15 ssDNA binding fluorescence polarization; stronger effect = higher value; concentration not given here. Background: Fluorescence polarisation rises when a labelled molecule tumbles more slowly, as on binding a larger partner.

A short description of test [3]: Cy5 fluorescence quenching or enhancement artefacts, artefact control for HCV NS3 helicase inhibitor project, biochemical, LOPAC1280 (AID 687037). Particulars: Cy5-DNA-NS3h complex fluorescence interference counterscreen.
A short description of test [4]: stimulators of nuclear beta-catenin in C2C12, primary screen, imaging, WNT3A-conditioned medium, mouse C2C12, NPC library (AID 1117326; in the data active = nuclear beta-catenin stimulation mostly above about 4.2%, no sharp cut-off; inactive = mostly below about 10%). Particulars: stronger effect = higher value.
Test [5] is described as follows: Cy5 fluorescence interference with SSB-bound oligo, artefact control for HCV NS3 helicase inhibitor project, biochemical, NIH Clinical Collection, E. coli SSB (AID 743268).
The subject of test [6] is Hepatitis C virus NS3 helicase. Put plainly: HCV NS3 helicase inhibitors, primary screen, biochemical, fluorescence polarization, NIH Clinical Collection (AID 743270). To be noted: NS3 helicase binding to Cy5-dT15 DNA, stronger effect = higher value, concentration not given here.
Test [7] addresses Single-stranded DNA-binding protein (Escherichia coli (strain K12)) (UniProt P0AGE0). As to the kind of experiment: E. coli SSB displacement from DNA, counter-screen for HCV NS3 helicase inhibitor project, biochemical, fluorescence polarization, NIH Clinical Collection (AID 743271; in the data active = inhibition above about 28%). Particulars: stronger effect = higher value, concentration not given here.
The nature of test [8]: fluorescence interference in NS3h assay format, artefact control for HCV NS3 helicase inhibitor project, biochemical, NIH Clinical Collection (AID 743272).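 Also: HCV NS3 helicase with a Cy5 labelled single stranded DNA probe.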 To be noted: fluorescence interference counterscreen, stronger effect = lower value. (In general: Counterscreens check selectivity or assay interference.)
Test [9] concerns Neuropilin-2 / VEGF-C interaction (human). Put plainly: inhibitors of NRP2–VEGF-C binding, biochemical, microplate binding format, z-score (AID 743281). To be noted: microplate NRP2/VEGF-C binding assay; stronger effect = lower value.

As to `NCCCCCC(=O)O`, in test [1], the parasite load remaining is 112% (inactive) and 74.1% (inactive) and 56.9% (inactive); the viability was 104% and 74.3% and 90.5%. Besides, the inhibition in test [2] is 1% (inactive). Also, the fluorescence ratio (interference) in test [3] was 0.9 (inactive). Also, in test [4] (at 10 µM), the nuclear beta-catenin stimulation is 2.8% (inactive). In addition, the nuclear beta-catenin stimulation in [4] (stimulation, at 2 µM) is -1%.
On to `COc1ccc(C2CNC(=O)C2)cc1OC1CCCC1` (configuration not stated), for which the parasite load remaining in test [1] was 73.2% (inactive) and 98.7% (inactive) and 48.7% (inactive). Further, the viability in [1] is 91.9% and 79% and 67.5%. Also, the results for the inhibition in test [2], in [6] and in [7] were -7% (inactive), 2.77% (inactive) and -0.1% (inactive), respectively. In test [3], the fluorescence ratio (interference) was 1 (inactive). In addition, the fluorescence ratio in [5] is 1.03 (inactive); in test [8] it was 0.98 (inactive). Also, the z-score in test [9] is 0.503 (inactive). Moreover, the nuclear beta-catenin stimulation in test [4] (at 10 µM) is -0.2% (inactive); in [4] (stimulation, at 2 µM) it was -0.4%.
`Cc1[nH]c(=O)c(C#N)cc1-c1ccncc1`: the parasite load remaining in test [1] is 79.2% (inactive) and 78.4% (inactive) and 15.3% (inactive). In addition, the viability in test [1] is 69% and 68.9% and 65.5%. Further, the inhibition in test [2] is -3% (inactive); in test [6], -4.36% (inactive); in [7], -3.18% (inactive). The fluorescence ratio (interference) in test [3] was 1 (inactive). For the same compound, the results for the fluorescence ratio in test [5] and in test [8] were 1.05 (inactive) and 1.02 (inactive), respectively. Also, the z-score in test [9] was 0.188 (inactive). Further, the nuclear beta-catenin stimulation was 0.1% (inactive) in [4] (at 10 µM) and 0.4% in test [4] (stimulation, at 2 µM).
On to `Brc1c(NC2=NCCN2)ccc2nccnc12`, for which, in test [1], the parasite load remaining is 54.7% (inactive). The viability in test [1] amounted to 94.9%. The inhibition was -3% (inactive) in [2], -5.91% (inactive) in test [6] and -3.53% (inactive) in test [7]. Further, the fluorescence ratio (interference) in [3] was 1 (inactive). Besides, the fluorescence ratio in [5] was 1.04 (inactive); in test [8], 0.99 (inactive). Besides, the nuclear beta-catenin stimulation in test [4] (at 10 µM) is 0.3% (inactive); in [4] (stimulation, at 2 µM), -0.6%.
`c1cnc(N2CCN(Cc3ccc4c(c3)OCO4)CC2)nc1`: in test [1], the parasite load remaining was 105% (inactive) and 100% (inactive) and 31.2% (inactive). The viability in [1] was 78.5% and 71.3% and 101%. In addition, the inhibition is -1% (inactive) in test [2], -5.94% (inactive) in test [6] and -0.87% (inactive) in test [7]. Also, the fluorescence ratio (interference) in test [3] was 1 (inactive). In addition, the fluorescence ratio in test [5] is 1.01 (inactive); in test [8] it was 0.96 (inactive). In addition, the z-score in test [9] is -0.0568 (inactive). The nuclear beta-catenin stimulation is 0.7% (inactive) in test [4] (at 10 µM) and 4.1% in [4] (stimulation, at 2 µM).
For `CC(=O)[C@]1(O)Cc2c(O)c3c(c(O)c2[C@@H](O[C@H]2C[C@H](N)[C@H](O)[C@H](C)O2)C1)C(=O)c1ccccc1C3=O`, the parasite load remaining in test [1] is -0.405% (inactive) and 0.045% (active). Besides, the viability in test [1] is 2.19% and 69.5%. Also, the inhibition is -1% (inactive) in test [2], 0.4% (inactive) in test [6] and 14.5% (inactive) in [7]. Moreover, the fluorescence ratio (interference) in test [3] was 0.8 (active). Also, the fluorescence ratio in [5] was 0.31 (active); in test [8], 0.67 (active). In addition, the z-score in [9] was 1.07 (inactive). Further, the nuclear beta-catenin stimulation in test [4] (at 10 µM) is 18.6% (active); in [4] (stimulation, at 2 µM) it was 94.8%.
For `Cc1nnc(SCC2=C(C(=O)O)N3C(=O)[C@@H](NC(=O)Cn4cnnn4)[C@H]3SC2)s1`, in [1], the parasite load remaining is 82.1% (inactive) and 85.3% (inactive) and 68.8% (inactive); the viability is 98.8% and 78.7% and 99.1%. Besides, in test [2], the inhibition was -3% (inactive). Further, in test [3], the fluorescence ratio (interference) was 0.9 (inactive). In test [4] (at 10 µM), the nuclear beta-catenin stimulation is 0.1% (inactive). Further, the nuclear beta-catenin stimulation in test [4] (stimulation, at 2 µM) stood at 0.2%.
Consider `CCCCNc1c(C(=O)OCC)c(C)nc2c1cnn2CC`, for which the parasite load remaining in test [1] was 80.1% (inactive). Besides, in test [1], the viability is 77.6%. For the same compound, the inhibition in [2] is -5% (inactive). The fluorescence ratio (interference) in test [3] was 1 (inactive). Also, the nuclear beta-catenin stimulation is -0.5% (inactive) in test [4] (at 10 µM) and 1.7% in test [4] (stimulation, at 2 µM).
As for `C#CCN(C)Cc1ccccc1`, the parasite load remaining in test [1] is 33.9% (inactive) and 101% (inactive) and 59.8% (inactive). Also, in test [1], the viability was 48.5% and 89.5% and 94.1%. Besides, in [2], the inhibition was -3% (inactive). The fluorescence ratio (interference) in test [3] was 1 (inactive). In addition, the nuclear beta-catenin stimulation in test [4] (at 10 µM) was 2.1% (inactive); in test [4] (stimulation, at 2 µM), 3.2%.
As to `NC(=O)NO`, in [1], the parasite load remaining was 113% (inactive) and 59.4% (inactive); the viability is 74.6% and 101%. Besides, the inhibition in test [2] is -3% (inactive). Moreover, the fluorescence ratio (interference) in [3] was 1 (inactive). Also, the nuclear beta-catenin stimulation in [4] (at 10 µM) is -0.1% (inactive). For the same compound, in test [4] (stimulation, at 2 µM), the nuclear beta-catenin stimulation came to 4%.
On to `Nc1nc2c(ncn2COC(CO)CO)c(=O)[nH]1`, for which, in [1], the parasite load remaining was 53.7% (inactive) and 86.2% (inactive) and 12.5% (inactive). Moreover, the viability in test [1] was 114% and 95.7% and 65%. Also, the inhibition is -2% (inactive) in [2], -3.18% (inactive) in test [6] and -2.76% (inactive) in test [7]. The fluorescence ratio (interference) in test [3] was 1 (inactive). In addition, the fluorescence ratio in [5] is 1.03 (inactive); in test [8], 1.02 (inactive). The nuclear beta-catenin stimulation in test [4] (at 10 µM) was 1.2% (inactive); in test [4] (stimulation, at 2 µM), 1.2%.
For `CN(C)CC[C@@H](c1ccc(Cl)cc1)c1ccccn1`, the parasite load remaining in test [1] was 51.2% (inactive). Further, in [1], the viability was 68.9%. Besides, the results for the inhibition in [2], in [6] and in test [7] were -6% (inactive), -2.84% (inactive) and -2.76% (inactive), respectively. Besides, in test [3], the fluorescence ratio (interference) was 0.9 (inactive). The fluorescence ratio is 0.95 (inactive) in test [5] and 0.91 (inactive) in test [8]. For the same compound, the z-score in test [9] was 0.0729 (inactive). Moreover, the nuclear beta-catenin stimulation in [4] (at 10 µM) was -1.2% (inactive); in test [4] (stimulation, at 2 µM), 0.3%.
`Nc1ccn([C@H]2CC[C@@H](CO)O2)c(=O)n1`: the parasite load remaining in test [1] is 89% (inactive) and 87.9% (inactive) and 17.9% (inactive). Besides, the viability in test [1] is 73.7% and 72.5%. The inhibition in [2] is 0% (inactive); in [6] it was 2.77% (inactive); in [7] it was -1.64% (inactive). Further, the fluorescence ratio (interference) in [3] was 1 (inactive). For the same compound, the fluorescence ratio in [5] was 1.05 (inactive); in test [8] it was 1.02 (inactive). Moreover, the z-score in test [9] was 0.496 (inactive). The nuclear beta-catenin stimulation is -1% (inactive) in test [4] (at 10 µM) and -1.5% in test [4] (stimulation, at 2 µM).
For the compound `CCN1CCC[C@H]1CNC(=O)c1c(O)c(Cl)cc(Cl)c1OC`, in [1], the parasite load remaining was 132% (inactive) and 60.7% (inactive). The viability in test [1] was 135% and 99%. In addition, the inhibition in test [2] was -2% (inactive); in test [6], 1.19% (inactive); in test [7], 7.6% (inactive). The fluorescence ratio (interference) in test [3] is 1 (inactive). For the same compound, the fluorescence ratio in test [5] was 0.94 (inactive); in [8], 0.77 (active). Moreover, the z-score in test [9] is -0.335 (inactive). In addition, the nuclear beta-catenin stimulation in test [4] (at 10 µM) was 0.6% (inactive); in test [4] (stimulation, at 2 µM), 3.4%.
